Source: PubChem BioAssay (National Center for Advancing Translational Sciences (NCATS))
Cycloheximide cs: counter-screen for Shiga toxin inhibitors: cycloheximide protein synthesis inhibition; cell reporter, cycloheximide protein synthesis inhibition counterscreen; AID 2314; max response, %; hit rate 12% among 300,000; in the data active = max response mostly above about 13%, no sharp cut-off; inactive = mostly below about 14%; note: read at 38.3 µM for the half of the compounds with a filed dose; 0% is about no effect
FBPA Giardia inh: inhibitors of Giardia lamblia fructose-1,6-bisphosphate aldolase; A8B2U2; purified Giardia FBPA; Potency, µM (titrated, usually from 59.6 µM), inactives show at the top dose activity, negative = inhibition, most hits filed as inhibitors; hit rate 0.71% among 290,000; AID 2451; note: potency is the fitted concentration of half-maximal effect; % is set by controls: 0 for no effect and ±100 for the full control effect; nearly all actives have a fitted effect of over 55% in size
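Giardia FBPA (40 nM reagent) was preincubated 10 min at RT with compound (up to 57.5 uM final), then substrate plus GAPDH/TPI/NAD/arsenate coupling system with diaphorase/resazurin was added; resorufin fluorescence (525/598 nm) was read after 20 min.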
Shiga inhibitor: Shiga toxin inhibition. AID 2315. hit rate 9.2% among 290,000. Vero cells, Shiga toxin protein synthesis inhibition reporter. inhibition, % at 38.7 µM; in the data active = inhibition mostly above about 28%, no sharp cut-off; inactive = mostly below about 43%; note: 0% is about no effect
RE007 growth inh: less growth of the S. pombe RE007 Vpr strain. hit rate 0.21% among 360,000. S. pombe RE007 Vpr strain, BacTiter-Glo ATP luminescence, 24 h. Potency, µM (doses to about 92.2 µM), without a hit: top-dose activity change, negative = less growth, most hits filed as inhibitors. AID 651644; active = well fitted falling curve with a large enough effect; inconclusive = small, poorly fitted or top-dose-only effect; inactive = no such curve, though single readings can be large or run the other way; note: potency is the fitted concentration of half-maximal effect; % is set by controls: 0 for no effect and ±100 for the full control effect; nearly all actives have a fitted effect of over 50% in size
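Fission yeast strain RE007, carrying one chromosomally integrated HIV-1 vpr copy, was seeded at OD 0.01 in PMG+AL medium with 23 nL pinned compound. After 24 h at 30 °C and 99% humidity, viability was read by BacTiter-Glo luminescence.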
LmPK inh: inhibitors of Leishmania mexicana pyruvate kinase. Q27686. purified LmPK, Kinase-Glo ATP luminescence, 1 h. Potency, µM (top dose mostly 57.5 µM), without a hit: at the highest dose activity change, negative = inhibition, hits mostly inhibitors. hit rate 0.37% among 290,000; note: potency is the fitted concentration of half-maximal effect; % is set by controls: 0 for no effect and ±100 for the full control effect
Target sequence (Q27686 whole entry, looked up): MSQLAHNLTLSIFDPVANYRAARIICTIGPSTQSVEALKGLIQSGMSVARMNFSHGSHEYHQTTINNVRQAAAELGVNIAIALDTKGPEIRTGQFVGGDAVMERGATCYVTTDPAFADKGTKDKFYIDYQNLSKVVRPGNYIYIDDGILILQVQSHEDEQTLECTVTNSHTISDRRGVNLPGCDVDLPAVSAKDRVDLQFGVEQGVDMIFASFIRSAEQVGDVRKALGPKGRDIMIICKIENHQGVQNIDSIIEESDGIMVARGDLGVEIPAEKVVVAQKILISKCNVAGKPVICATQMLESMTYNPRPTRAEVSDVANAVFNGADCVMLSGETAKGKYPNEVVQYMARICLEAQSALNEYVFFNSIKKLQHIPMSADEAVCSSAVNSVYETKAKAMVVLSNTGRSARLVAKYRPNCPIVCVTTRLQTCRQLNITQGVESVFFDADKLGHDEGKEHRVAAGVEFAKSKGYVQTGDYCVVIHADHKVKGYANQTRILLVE
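qHTS format; LmPK 0.1 nM; substrates PEP 0.5 mM and ADP 0.1 mM. One-hour room-temperature incubation, then coupled luciferase luminescence; 0.5 nM enzyme wells mark activation.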
Tb PYK inh: blocks Trypanosoma brucei pyruvate kinase; Potency, µM (series often up to 76.8 µM), for the others: top-dose activity, negative = inhibition, usual class: inhibitors; TbPYK enzyme, Kinase-Glo Plus ATP luminescence, 45 min; AID 624173; hit rate 0.12% among 410,000; Q57TT1; note: potency is the fitted concentration of half-maximal effect; % is set by controls: 0 for no effect and ±100 for the full control effect; nearly all actives have a fitted effect of over 50% in size
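T. brucei PYK with substrate was exposed to pin-transferred compounds across a concentration series, then started with 130 uM ADP (final). After 45 min at room temperature, Kinase-Glo Plus luminescence was read, normalized and curve-fitted.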
The depositor's hits bear a star; [ ] = remark or other dose. Many of the other results were omitted from the sample, so hits are more common in it than they were. Unless noted, calls come from the whole dose curve; as a rule, active = well fitted curve in the direction sought with a large enough effect; inconclusive = small, poorly fitted or top-dose-only effect, or another doubt; inactive = no such curve, though single readings can be large; an effect the other way counts as inactive or inconclusive.

What do the screens show for `Cc1ccc(-n2c(CC#N)n[nH]c2=S)c(C)c1`?
Cycloheximide cs: 7; FBPA Giardia inh: inconclusive; Shiga inhibitor: 32; RE007 growth inh: -3%; LmPK inh: inconclusive; Tb PYK inh: inconclusive

Results for O=C(Nc1ccccc1F)c1cnccn1 ?
Cycloheximide cs: 18*; FBPA Giardia inh: 5%; Shiga inhibitor: 53*; RE007 growth inh: 0%; LmPK inh: -4%; Tb PYK inh: -2%

What do the screens show for `CCOC(=O)c1c(C)oc2c1c(C=NCc1ccccn1)c(O)c1ccccc12`?
Cycloheximide cs: 29*; FBPA Giardia inh: inconclusive; Shiga inhibitor: 47*; RE007 growth inh: -6%; LmPK inh: 4%; Tb PYK inh: -5%

Results for O=C(COc1ccc(-c2ccccc2)cc1)N1CCN(C(=O)c2cccs2)CC1 ?
Cycloheximide cs: 15*; FBPA Giardia inh: -5%; Shiga inhibitor: 40*; RE007 growth inh: inconclusive; LmPK inh: 3%; Tb PYK inh: 8%

Results for CCCn1c2ccccc2c2nnc(SCCN3CCOCC3)nc21 ?
Cycloheximide cs: -3; FBPA Giardia inh: 11%; Shiga inhibitor: -8; RE007 growth inh: 5%; LmPK inh: 0%; Tb PYK inh: -9%

What do the screens show for `Clc1ccc(CSc2nnnn2-c2ccc3c(c2)OCO3)c(Cl)c1`?
Cycloheximide cs: -3; FBPA Giardia inh: -2%; Shiga inhibitor: 13; RE007 growth inh: -11%; LmPK inh: -6%; Tb PYK inh: 7%

Results for Cc1cn([C@H]2C[C@H](O)[C@@H](CCC(=O)NCCc3ccc4ccccc4c3)O2)c(=O)[nH]c1=O ?
RE007 growth inh: -3%; Tb PYK inh: 5%

What do the screens show for `CCOC(=O)c1ccc2nc3c(cc2c1)CCS3`?
Cycloheximide cs: 48*; FBPA Giardia inh: 5%; Shiga inhibitor: 71*; RE007 growth inh: -9%; LmPK inh: -2%; Tb PYK inh: -7%

How did COc1cc2c(cc1NC(=S)Nc1ccccc1C)oc1ccccc12 do in these assays?
Cycloheximide cs: 33*; FBPA Giardia inh: 15%; Shiga inhibitor: 91*; RE007 growth inh: -15%; LmPK inh: 3%; Tb PYK inh: -4%

Results for O=C(N/N=C/C(Br)=C/c1ccccc1)c1ccccc1F ?
Cycloheximide cs: 34*; FBPA Giardia inh: 10%; Shiga inhibitor: 86*; RE007 growth inh: inconclusive; LmPK inh: -5%; Tb PYK inh: -1%

How did NS(=O)(=O)c1ccc(CCNc2ccc(C(F)(F)F)cn2)cc1 do in these assays?
Cycloheximide cs: -4; FBPA Giardia inh: -4%; Shiga inhibitor: -5; RE007 growth inh: 3%; LmPK inh: 0%; Tb PYK inh: -4%

Results for COC(=O)c1ccc(CCc2cc(O)c(Br)cc2O)cc1 ?
RE007 growth inh: 11µM*; Tb PYK inh: inconclusive

What do the screens show for `Cc1[nH]c2ccccc2c1C(=O)C(=O)NC1CC(=O)N(c2cccc(F)c2)C1` (configuration not stated)?
Tb PYK inh: -2%

What do the screens show for `COc1ccc2c(c1)C(=O)[C@H](OC(=O)NS(=O)(=O)c1ccc(F)cc1)[C@@H](c1ccc(OC)c(Br)c1)O2`?
FBPA Giardia inh: 1%

Results for N#Cc1nc(-c2cccc3ccccc23)oc1NCC1CCCO1 (configuration not stated) ?
Cycloheximide cs: 52*; FBPA Giardia inh: -17%; Shiga inhibitor: 65*; RE007 growth inh: -8%; LmPK inh: -1%; Tb PYK inh: -2%

Results for COc1ccc(-c2cc(C(=O)N/N=C(\C)c3cccnc3)c3ccccc3n2)c(OC)c1 ?
Cycloheximide cs: 18; Shiga inhibitor: 42*; RE007 growth inh: 8%; LmPK inh: -7%; Tb PYK inh: -1%

How did Cc1ccc(OCC(=O)N(Cc2ccco2)Cc2ccco2)cc1C do in these assays?
Tb PYK inh: -1%

Results for CCC(=O)c1ccc2c(c1)OCCO2 ?
Cycloheximide cs: 13*; FBPA Giardia inh: 2%; Shiga inhibitor: 33; RE007 growth inh: -5%; LmPK inh: -5%; Tb PYK inh: 0%

How did O=C(Nc1ccc(N2CCCC2)cc1)c1ccc(Br)o1 do in these assays?
Cycloheximide cs: 58*; FBPA Giardia inh: -19%; Shiga inhibitor: 71*; RE007 growth inh: 6%; LmPK inh: -28%; Tb PYK inh: -8%

How did COc1ccc(S(=O)(=O)NCCc2nnc3ccc(SCC(=O)Nc4ccc(C(F)(F)F)cc4)nn23)cc1 do in these assays?
Tb PYK inh: -5%

Results for COc1cc(CCN)c(OC)cc1Br ?
Tb PYK inh: 4%[157 µM]

What do the screens show for `NC(CCc1ccccc1)c1csc(NC(=O)Nc2cccc(C(F)(F)F)c2)n1` (configuration not stated)?
RE007 growth inh: 18%; Tb PYK inh: 0%

What do the screens show for `O=S1(=O)C=C(SCc2ccc(Cl)c(Cl)c2)Nc2ccccc21`?
Cycloheximide cs: 7; FBPA Giardia inh: 0%; Shiga inhibitor: -12; RE007 growth inh: 17%; LmPK inh: 1%; Tb PYK inh: -1%

Results for N/C(=N\OC(=O)c1ccc(Cl)cc1Cl)c1ccccc1 ?
Cycloheximide cs: 56*; FBPA Giardia inh: 14%; Shiga inhibitor: 127*; RE007 growth inh: -23%; LmPK inh: 11µM*; Tb PYK inh: inconclusive

What do the screens show for `CCOc1ccc(Oc2ccc(NS(=O)(=O)c3ccc(CCC(=O)O)cc3)cc2)cc1`?
RE007 growth inh: 7%; Tb PYK inh: 2%

How did CCOc1ccc(-n2c(=O)c3c(C)c(C(=O)N(C)C)sc3n(CC(=O)Nc3c(C)cc(C)cc3C)c2=O)cc1 do in these assays?
Tb PYK inh: -2%

Results for COc1cccc(N2CCN(C(=O)c3ccc(C)c(NC(=O)c4nsc5ccccc45)c3)CC2)c1 ?
Tb PYK inh: -7%

What do the screens show for `Cc1ccccc1/C=N/N1CCN(c2ccccc2)CC1`?
Cycloheximide cs: 50*; FBPA Giardia inh: 4%; Shiga inhibitor: 103*; RE007 growth inh: -9%; LmPK inh: 5%; Tb PYK inh: 5%
